Measurements from PubChem BioAssay (Tox21).
Results filed as inconclusive are left out. Activity calls are given as the source filed them. Unless noted, calls come from the whole dose curve; as a rule, active = well fitted curve in the direction sought with a large enough effect in the repeat runs; inconclusive = weak or mixed curves; inactive = no such curve, though single readings can be large; an effect the other way counts as inactive or inconclusive.

Columns and labels:
[1] = qHTS assay to identify small molecule agonists of the hypoxia (HIF-1) signaling pathway - cell viability counter screen (AID 1224844; calls by dose curve; note: nearly all actives have a fitted effect of over 50% in size; note: potency is the fitted concentration of half-maximal effect)
Outline: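 Same wells as the HIF-1 reporter screen; ME-180 cells carrying HRE-bla, 17 hr treatment at 37C; CellTiter-Glo luminescence read after 30 min at room temperature.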

[2] = qHTS assay to identify small molecule agonists of H2AX (AID 1224845; active = well fitted activation curve with a large enough effect in the signal ratio in the repeat runs, not every such curve was filed as active; the % refers to the signal ratio)
Outline: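 Wild-type CHO-K1 cells plated overnight, then exposed 3 hr at 37C to compounds at 15 concentrations (0.76% DMSO). Lysed, then HTRF anti-pH2AX(S139)-cryptate/anti-H2AX-d2 detection after 24 hr at room temperature; emissions 665 and 620 nm.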

[3] = qHTS assay to identify small molecule agonists of the hypoxia (HIF-1) signaling pathway (AID 1224846; active = well fitted activation curve with a large enough effect in the signal ratio in the repeat runs, not every such curve was filed as active; the % refers to the signal ratio)
Outline: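 In ME-180 cells bearing an HRE-bla construct, 17 h treatment with DMSO-dissolved compounds at 37C was followed by CCF4-AM loading to quantify reporter induction.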

[4] = qHTS assay to identify small molecule agonists of H2AX - cell viability counter screen (AID 1224847; calls by dose curve; note: nearly all actives have a fitted effect of over 30% in size; note: potency is the fitted concentration of half-maximal effect)
Outline: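 Compounds tested at 15 concentrations were incubated 3 hr at 37C with wild-type CHO-K1 cells; cellular ATP-based luminescence (CellTiter-Glo) indicated viability.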

[5] = qHTS RealTime-Glo MT Cell Viability Assay in HEK293 cells - 32 hour (AID 1224868); note: top concentration of the series differs between compounds; nearly all actives have a fitted effect of over 50% in size
Outline: (§1)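 Homogeneous bioluminescent viability format in HEK293 cells (600 cells/well). Following 5 h at 37 C/5% CO2, 23 nL compound was pintooled; the signal was measured repeatedly during 40 h incubation.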

[6] = A CellTox Green Cytotoxicity Assay to monitor cytotoxicity in HEK293 cells - 0 hour (AID 1224869); note: nearly all actives have a fitted effect of over 50% in size
Outline: (§2)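 Homogeneous no-lysis format: HEK293 cell suspension mixed with CellTox Green reagent, seeded, incubated 5 h at 37 C/5% CO2, then dosed by pintool with compound in DMSO.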

[7] = qHTS RealTime-Glo MT Cell Viability Assay in HepG2 cells - 40 hour (AID 1224870); note: nearly all actives have a fitted effect of over 50% in size
Outline: (§3)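 HepG2 cells mixed with RealTime-Glo MT reagents (NanoLuc plus cell-permeant prosubstrate) were seeded at 600 cells/well, incubated 5 h at 37 C/5% CO2, then pinned with compounds in DMSO; nonlytic luminescence tracked viability during 40 h treatment.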

[8] = qHTS RealTime-Glo MT Cell Viability Assay in HEK293 cells - 16 hour (AID 1224872)
Outline: as §1

[9] = qHTS RealTime-Glo MT Cell Viability Assay in HepG2 cells - 8 hour (AID 1224873); note: nearly all actives have a fitted effect of over 55% in size
Outline: as §3

[10] = qHTS RealTime-Glo MT Cell Viability Assay in HEK293 cells - 40 hour (AID 1224874); details: RealTime-Glo luminescence; max response: hits give low values; note: nearly all actives have a fitted effect of over 50% in size
Outline: (§4)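 Measured as luminescence from the same continuously cultured HEK293 wells at successive time points (0, 8, 16, 24, 32, 40 h) after compound addition. Reagent present from seeding; dosing at 5 h; incubation 37 C.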

[11] = A CellTox Green Cytotoxicity Assay to monitor cytotoxicity in HEK293 cells - 24 hour (AID 1224875); note: nearly all actives have a fitted effect of over 45% in size
Outline: as §2

[12] = A CellTox Green Cytotoxicity Assay to monitor cytotoxicity in HepG2 cells - 16 hour (AID 1224876); note: nearly all actives have a fitted effect of over 45% in size
Outline: (§5)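 Fluorescent DNA-binding dye, 600 HepG2 cells/well, 5 h preincubation then compound in DMSO; same plates read at 0–40 h, 37 C.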

[13] = qHTS RealTime-Glo MT Cell Viability Assay in HepG2 cells - 32 hour (AID 1224877); note: nearly all actives have a fitted effect of over 55% in size
Outline: (§6)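 Cell number in HepG2 cultures estimated from NanoLuc luminescence generated by metabolic reduction of a prosubstrate by living cells. The homogeneous, nonlytic format allowed repeated reads at 0, 8, 16, 24, 32 and 40 h of compound exposure.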

[14] = qHTS RealTime-Glo MT Cell Viability Assay in HEK293 cells - 0 hour (AID 1224880); note: nearly all actives have a fitted effect of over 45% in size; note: potency is the fitted concentration of half-maximal effect
Outline: as §4

[15] = qHTS RealTime-Glo MT Cell Viability Assay in HepG2 cells - 24 hour (AID 1224867); note: nearly all actives have a fitted effect of over 50% in size
Outline: as §6

[16] = A CellTox Green Cytotoxicity Assay to monitor cytotoxicity in HEK293 cells - 40 hour (AID 1224871); note: nearly all actives have a fitted effect of over 45% in size
Outline: as §2

[17] = A CellTox Green Cytotoxicity Assay to monitor cytotoxicity in HepG2 cells - 24 hour (AID 1224878); note: nearly all actives have a fitted effect of over 45% in size; note: potency is the fitted concentration of half-maximal effect
Outline: as §5

[18] = A CellTox Green Cytotoxicity Assay to monitor cytotoxicity in HepG2 cells - 40 hour (AID 1224879); note: nearly all actives have a fitted effect of over 40% in size; note: potency is the fitted concentration of half-maximal effect
Outline: as §5

[19] = qHTS assay to identify small molecule antagonists of the estrogen related receptor (ERR) signaling pathway from Tox21 library (AID 1224848); note: nearly all actives have a fitted effect of over 50% in size
Outline: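 First, 2,000 ERR cells per well were plated and held 6 h at 37 C/5% CO2. Next, compounds in DMSO were pinned in and left 18 h at 37 C. Finally, ONE-Glo was added and luminescence read after 30 min at room temperature.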

[20] = qHTS assay to identify small molecule agonists of the estrogen related receptor (ERR) signaling pathway from Tox21 library (AID 1224849; calls by dose curve; note: nearly all actives have a fitted effect of over 15% in size); details: ERR reporter cell line, ONE-Glo luciferase, 18 h; at 92.4 µM (top of the series) unless noted
Outline: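 Reporter cells (ERR, NTP source) treated with Tox21 10K compounds 18 h, 37 C. Readout: ONE-Glo luminescence, 30 min RT.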
% is set by controls: 0 for no effect and ±100 for the full control effect.

NCCCN(CCO)CCO
inactive: Potency [1] | Potency [2] | outcome [3] | Potency [4] | Potency [5] | Potency [6] | Potency [7] | Potency [8] | Potency [9] | max response [10] -7.84% | Potency [11] | Potency [12] | Potency [13] | Potency [14]

COc1ccc(OC)c(OC)c1
inactive: Potency [1] | Potency [2] | outcome [3] | Potency [4] | Potency [15] | Potency [6] | Potency [16] | Potency [8] | Potency [9] | max response [10] 15.8% | Potency [11] | Potency [12] | Potency [13] | Potency [17] | Potency [18] | Potency [14]

CCCC(C)C
inactive: Potency [1] | Potency [2] | outcome [3] | Potency [4] | Potency [15] | Potency [6] | Potency [7] | Potency [16] | Potency [11] | Potency [13] | Potency [17] | Potency [14]

Cn1c(=O)c2c(ncn2CC(O)CO)n(C)c1=O (stereo unspecified)
inactive: Potency [1] | Potency [2] | Potency [4] | Potency [19] | activity change, positive = activation [20] 6.5% [at 42.5 µM] | Potency [15] | Potency [5] | Potency [6] | Potency [7] | Potency [16] | Potency [8] | Potency [9] | max response [10] 2.79% | Potency [11] | Potency [13] | Potency [18] | Potency [14]

OCCC1CCCCN1 (stereo unspecified)
inactive: Potency [1] | Potency [2] | Potency [15] | Potency [6] | Potency [7] | Potency [16] | Potency [8] | Potency [9] | max response [10] -19.6% | Potency [11] | Potency [12] | Potency [18] | Potency [14]

O=C(c1ccccc1)c1ccc2n1CCC2C(=O)O (stereo unspecified)
inactive: Potency [1] | Potency [2] | Potency [4] | Potency [15] | Potency [6] | Potency [16] | Potency [8] | Potency [9] | max response [10] 0.683% | Potency [11] | Potency [12] | Potency [13] | Potency [18] | Potency [14]

O=C(c1ccc(O)cc1)c1ccc(O)cc1
inactive: Potency [1] | outcome [3] | Potency [4] | Potency [19] | Potency [15] | Potency [5] | Potency [6] | Potency [7] | Potency [16] | Potency [8] | max response [10] -22.8% | Potency [11] | Potency [12] | Potency [13] | Potency [17] | Potency [18] | Potency [14]
active: activity change, positive = activation [20] 37.5%

Cl/C(=C\n1cncn1)c1ccc(Cl)cc1Cl
inactive: Potency [1] | Potency [2] | activity change, positive = activation [20] -21.8% [at 42.5 µM] | Potency [15] | Potency [5] | Potency [6] | Potency [7] | Potency [16] | Potency [8] | Potency [9] | max response [10] -23.8% | Potency [11] | Potency [12] | Potency [13] | Potency [17] | Potency [14]

O=C(O)Cn1c(C(=O)Nc2nc(-c3ccccc3Cl)cs2)cc2ccccc21
active: Potency [1] 8.49 µM
inactive: Potency [2] | Potency [4] | Potency [19] | Potency [15] | Potency [5] | Potency [6] | Potency [7] | Potency [16] | Potency [9] | max response [10] -2.19% | Potency [11] | Potency [12] | Potency [13] | Potency [17] | Potency [18]

N[C@H]1C(O)O[C@H](CO)[C@H](O)[C@@H]1O (stereo partly specified)
inactive: Potency [1] | Potency [2] | Potency [19] | activity change, positive = activation [20] 1.03% | Potency [15] | Potency [5] | Potency [6] | Potency [7] | Potency [16] | Potency [8] | Potency [9] | max response [10] 9.12% | Potency [11] | Potency [12] | Potency [13] | Potency [17] | Potency [18] | Potency [14]

CC(CN)CCCN (stereo unspecified)
active: Potency [4] 357 nM
inactive: Potency [1] | outcome [3] | Potency [19] | activity change, positive = activation [20] -0.964% | Potency [15] | Potency [5] | Potency [6] | Potency [16] | Potency [9] | max response [10] 1.48% | Potency [11] | Potency [12] | Potency [14]

C=C(C)C(=O)OCCOc1ccccc1
inactive: Potency [1] | Potency [2] | Potency [4] | Potency [19] | activity change, positive = activation [20] 3.64% | Potency [15] | Potency [6] | Potency [7] | Potency [16] | Potency [8] | Potency [9] | max response [10] 8.99% | Potency [11] | Potency [12] | Potency [13] | Potency [17] | Potency [18] | Potency [14]

CCOC(=O)C1=C(C)NC(C)=C(C(=O)OC)C1c1cccc([N+](=O)[O-])c1 (stereo unspecified)
inactive: Potency [1] | Potency [2] | Potency [4] | Potency [6] | Potency [16] | Potency [11] | Potency [12] | Potency [17]
active: Potency [14] 5.35 µM

CN1CCC(=C2c3ccccc3CCc3sccc32)CC1
active: Potency [1] 16.9 µM | Potency [17] 23.9 µM | Potency [18] 23.9 µM
inactive: Potency [2] | Potency [4] | Potency [19] | activity change, positive = activation [20] -9.84% [at 42.5 µM] | Potency [15] | Potency [6] | Potency [8] | Potency [9] | Potency [11] | Potency [13]

N=C(N=C(N)N)N1CCOCC1
inactive: Potency [1] | Potency [2] | Potency [19] | activity change, positive = activation [20] 10.8% [at 42.5 µM] | Potency [15] | Potency [5] | Potency [6] | Potency [7] | Potency [16] | Potency [8] | Potency [9] | max response [10] 6.38% | Potency [11] | Potency [12] | Potency [13] | Potency [17] | Potency [18] | Potency [14]
